Measured values reported in PubChem BioAssay (NCI).
About 79,000 compounds went through this panel and 15% of them were active in at least one assay; those are over-represented in the sample as a whole. The source made the active and inactive calls. Rule as the data show it: active = growth inhibition above about 70%; inactive = the rest.

What was measured:
[1] = NCI Yeast Anticancer Drug Screen. Data for the rad52 strain (AID 147);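 also: 0% = growth of vehicle-treated control cultures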; conditions: S. cerevisiae rad52 mutant growth inhibition, hits give high values
How it was run: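 The repair-mutant yeast strain was incubated with compounds, then growth was read and inhibition derived relative to vehicle.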

[2] = NCI Yeast Anticancer Drug Screen. Data for the wt1 strain (AID 149);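 also: 0% = growth of vehicle-treated wt1 cultures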; conditions: S. cerevisiae wt1 strain (SPY 50644) growth inhibition, hits give high values
How it was run: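 Yeast wt1 strain exposed to compounds; growth inhibition measured relative to vehicle-treated controls.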

[3] = NCI Yeast Anticancer Drug Screen. Data for the rad50EPP+ strain (AID 151);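 also: 0% = growth of vehicle-treated control cultures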; conditions: S. cerevisiae rad50 mutant strain, hits give high values
How it was run: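 Vehicle-normalised growth inhibition; rad50EPP+ yeast strain, altered in DNA damage repair, compound-treated.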

[4] = NCI Yeast Anticancer Drug Screen. Data for the mgt1 strain (AID 153); conditions: S. cerevisiae mgt1 mutant growth inhibition, hits give high values
How it was run: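 Vehicle-normalized growth inhibition is determined in mgt1 yeast, a strain selected for a defined alteration in DNA repair or cell cycle control.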

[5] = NCI Yeast Anticancer Drug Screen. Data for the rad50 strain (AID 155);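 also: 0% = growth of vehicle-only cultures of the same strain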; conditions: S. cerevisiae rad50 strain growth inhibition, hits give high values
How it was run: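 Yeast carrying a defined DNA repair defect were exposed to test compounds, and growth was compared with vehicle-treated controls to give percent inhibition.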

[6] = NCI Yeast Anticancer Drug Screen. Data for the mec2-1 strain (AID 157); conditions: S. cerevisiae mec2-1 strain, hits give high values
How it was run: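 Mutant yeast (mec2-1) grown with compound; growth inhibition relative to vehicle control reported.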

[7] = NCI Yeast Anticancer Drug Screen. Data for the rad14 strain (AID 159);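 also: 0% = growth of vehicle-treated control cultures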; conditions: S. cerevisiae rad14 strain growth inhibition, hits give high values
How it was run: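 Yeast cells carrying a defined DNA-repair defect were exposed to compounds, and growth inhibition was calculated relative to vehicle-treated control cultures.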

[8] = NCI Yeast Anticancer Drug Screen. Data for the sgs1 mgt1 strain (AID 161);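 also: 0% = growth of cultures given vehicle only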; conditions: S. cerevisiae sgs1 mgt1 strain, hits give high values
How it was run: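 Percent growth inhibition was derived by comparing compound-exposed mutant yeast with vehicle-exposed cultures. The strain carries alterations in DNA damage repair.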

[9] = NCI Yeast Anticancer Drug Screen. Data for the CLN2oe strain (AID 163);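 also: 0% = growth of vehicle-only control cultures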; conditions: S. cerevisiae CLN2oe strain, hits give high values
How it was run: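 Compounds are applied to yeast harbouring a defined cell-cycle control change; reduced growth compared with vehicle-treated controls gives the value.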

[10] = NCI Yeast Anticancer Drug Screen. Data for the cln2 rad14 strain (AID 165);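 also: 0% = growth equal to vehicle treated cultures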; conditions: S. cerevisiae cln2 rad14 strain, hits give high values
How it was run: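 Readout is yeast growth inhibition versus vehicle-treated controls, using a strain with cln2 and rad14 alterations exposed to compound.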

[11] = NCI Yeast Anticancer Drug Screen. Data for the bub3 strain (AID 167); conditions: S. cerevisiae bub3 mutant strain, hits give high values
How it was run: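 Compounds were applied to a genetically altered yeast strain carrying a cell-cycle control defect. Growth inhibition was scored against vehicle-treated controls.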

[12] = NCI Yeast Anticancer Drug Screen. Data for the wt2 strain (AID 169);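 also: 0% = growth of vehicle-treated yeast cultures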; conditions: S. cerevisiae wt2 strain growth inhibition, hits give high values
How it was run: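 Against vehicle-treated controls, the growth of yeast exposed to each compound was compared, and the inhibition was recorded.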

[13] = NCI Yeast Anticancer Drug Screen. Data for the mlh1 strain (AID 171);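 also: 0% = growth of vehicle-treated control cultures of the same strain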; conditions: S. cerevisiae mlh1 strain growth inhibition, hits give high values
How it was run: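 Measured: yeast growth. Reference: vehicle-treated controls. Organism: strain with a defined alteration affecting DNA damage repair or cell cycle control, treated with compound.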

[14] = NCI Yeast Anticancer Drug Screen. Data for the sgs1 strain (AID 173);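 also: 0% = growth of vehicle-only control cultures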; conditions: S. cerevisiae sgs1 mutant, hits give high values
How it was run: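 Each compound was added to cultures of the altered yeast strain. Growth was recorded, and inhibition was derived by comparison with vehicle controls.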

[15] = NCI Yeast Anticancer Drug Screen. Data for the mlh1 rad18 strain (AID 175); conditions: S. cerevisiae mlh1 rad18 strain growth inhibition, hits give high values
How it was run: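 Genetically defined yeast (DNA repair-deficient) exposed to compounds; growth inhibition determined relative to vehicle.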

[16] = NCI Yeast Anticancer Drug Screen. Data for the rad18 strain (AID 177); conditions: S. cerevisiae rad18 mutant growth inhibition, hits give high values
How it was run: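 Vehicle-treated cultures served as the baseline for scoring compound-induced growth inhibition in DNA-repair-mutant yeast.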

[17] = at 5.0 µM (retest, dose inferred, filed as 0.5)
[18] = at 50.0 µM (retest, dose inferred, filed as 5.0)

Measured: growth inhibition

C=CCNC1=C2C[C@@H](C)C[C@H](OC)[C@H](O)[C@@H](C)/C=C(\C)[C@H](OC(N)=O)[C@@H](OC)/C=C\C=C(/C)C(=O)NC(=CC1=O)C2=O
inactive: [1]; at 1.2 µM -16% | [1]; at 3.7 µM -21% | [1]; at 11.0 µM 46% | [2]; at 1.2 µM -26% | [2]; at 3.7 µM -53% | [2]; at 11.0 µM 41% | [3]; at 1.2 µM -33% | [3]; at 3.7 µM -43% | [3]; at 11.0 µM -46% | [3]; at 33.0 µM -30% | [3]; at 100.0 µM -1% | [4]; at 1.2 µM -72% | [4]; at 3.7 µM -44% | [4]; at 11.0 µM 57% | [5]; at 1.2 µM -33% | [5]; at 3.7 µM -12% | [5]; [17] -32% | [5]; at 11.0 µM 64% | [6]; at 1.2 µM -73% | [6]; at 3.7 µM -59% | [6]; [17] 5% | [7]; at 1.2 µM -73% | [7]; at 3.7 µM -42% | [7]; at 11.0 µM 55% | [8]; [17] -7% | [9]; at 1.2 µM -60% | [9]; at 3.7 µM -43% | [9]; at 100.0 µM 27% | [10]; [17] -4% | [11]; at 1.2 µM -49% | [11]; at 3.7 µM -12% | [11]; [17] 35% | [12]; at 1.2 µM -51% | [12]; at 3.7 µM -65% | [12]; at 11.0 µM 33% | [13]; at 1.2 µM -36% | [13]; at 3.7 µM -56% | [13]; at 11.0 µM 50% | [14]; at 1.2 µM -34% | [14]; at 3.7 µM -10% | [14]; at 11.0 µM 56% | [15]; [17] -7% | [16]; at 1.2 µM -22% | [16]; at 3.7 µM -23% | [16]; at 11.0 µM 68%
active: [1]; at 33.0 µM 97% | [1]; at 100.0 µM 97% | [2]; at 33.0 µM 95% | [2]; at 100.0 µM 96% | [4]; at 33.0 µM 95% | [4]; at 100.0 µM 95% | [5]; at 33.0 µM 95% | [5]; [18] 96% | [5]; at 50.0 µM 90.8% | [5]; at 100.0 µM 95% | [6]; at 11.0 µM 77% | [6]; at 33.0 µM 96% | [6]; [18] 98% | [6]; at 50.0 µM 92.5% | [6]; at 100.0 µM 95% | [7]; at 33.0 µM 95% | [7]; at 100.0 µM 94% | [8]; [18] 96% | [8]; at 50.0 µM 92% | [9]; at 11.0 µM 80% | [9]; at 33.0 µM 96% | [10]; [18] 97% | [10]; at 50.0 µM 90.3% | [11]; at 11.0 µM 74% | [11]; at 33.0 µM 95% | [11]; [18] 98% | [11]; at 50.0 µM 90.4% | [11]; at 100.0 µM 94% | [12]; at 33.0 µM 93% | [12]; at 100.0 µM 96% | [13]; at 33.0 µM 94% | [13]; at 100.0 µM 95% | [14]; at 33.0 µM 94% | [14]; at 100.0 µM 96% | [15]; [18] 97% | [15]; at 50.0 µM 89.1% | [16]; at 33.0 µM 95% | [16]; at 100.0 µM 95%
